# Compound activity from PubChem BioAssay.
# Sampled rows, rich in hits. Any-hit rate of the full collection: about 4.7%.
# PfHsp90 yeast 2 – growth inhibition of yeast expressing Plasmodium Hsp90. inhibition, % at 9.4 µM. S. cerevisiae expressing PfHsp90, BacTiter-Glo ATP, 48 h; yeast lacking PDR1 and PDR3 efflux regulators. AID 504621. 0.32% of 310,000 active;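 active means every replicate shows inhibition above about 80%, whatever the replicate mean, limit read from the data; inconclusive means mean inhibition reaches the set limit but some replicate falls short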
# ATG4B inh – inhibitors of human ATG4B cysteine protease; ATG4B cleavage of LC3-PLA2, NBD-HPC fluorescence, 1 h; inhibition, % at 8.33 µM; 0.51% of 340,000 active; AID 504462; in the data active means inhibition above about 40%
# Target sequence (Q9Y4P1 whole entry, looked up): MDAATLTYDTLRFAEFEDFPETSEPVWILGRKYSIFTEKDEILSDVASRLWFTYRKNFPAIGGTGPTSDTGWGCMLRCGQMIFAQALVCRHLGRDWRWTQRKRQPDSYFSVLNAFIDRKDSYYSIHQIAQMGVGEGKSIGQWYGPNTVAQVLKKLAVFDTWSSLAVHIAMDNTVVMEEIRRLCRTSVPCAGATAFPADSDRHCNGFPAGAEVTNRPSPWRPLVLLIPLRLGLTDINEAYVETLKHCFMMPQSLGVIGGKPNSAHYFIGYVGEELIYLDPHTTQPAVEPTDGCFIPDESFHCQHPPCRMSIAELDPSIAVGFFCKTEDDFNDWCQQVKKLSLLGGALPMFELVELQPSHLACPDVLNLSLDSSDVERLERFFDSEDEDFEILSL
# tim23-1 inh – growth inhibitors of tim23-1 mutant yeast | S. cerevisiae tim23-1 growth, BacTiter-Glo luminescence, 24 h | inhibition, % at 20 µM | 1.3% of 330,000 active | AID 463212;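 active means growth inhibition of the mutant yeast at or above 50%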;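 further: temperature-sensitive mutant grown at 25 °C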
# SKKanGAS inh – inhibitors of SKKanGAS S. pyogenes growth in kanamycin (SK-promoter or general growth effect); BacTiter-Glo, 6 h; inhibition, % at 7.5 µM; 1.3% of 300,000 active;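 active means mean replicate score, as percent of positive control median, at least 50; inconclusive means mean below 50 but one replicate at or above 50; inactive means mean and every replicate below 50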;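 further: strain carries kanamycin resistance gene driven by streptokinase promoter and grows in 40 µg/ml kanamycin; loss of luminescence reflects streptokinase promoter inhibition or plain growth inhibition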
# tim10-1 inh – inhibits growth of tim10-1 mutant yeast. S. cerevisiae tim10-1 ts strain growth, BacTiter-Glo, 24 h. inhibition, % at 20 µM. 2.2% of 330,000 active;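 active means inhibition of at least 40%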;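 further: mutant grown at 25 °C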
# TIM10 inh – TIM10 yeast growth inhibition; AID 463195; 1.4% of 330,000 active; inhibition, % at 10 µM; S. cerevisiae TIM10 strain growth, BacTiter-Glo luminescence, 24 h;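 active means inhibition of 40% or more at the single tested concentration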;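 further: wild-type TIM10 isogenic control strain grown at permissive 25 °C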
# ATG4B conf – ATG4B (human) inhibition, single-dose confirmed; shares compounds with ATG4B inh; ATG4B protease fluorescent substrate cleavage assay; inhibition, % at 8.33 µM; 92% of 320 active; in the data active means inhibition above about 39%
# PLA2 ctr – inhibits human PLA2, flagging false ATG4B inhibitors. shares compounds with ATG4B inh. 66% of 1,600 active. AID 588402. purified PLA2, NBD-C6-HPC fluorescence, 45 min. inhibition, % at 8.33 µM; in the data active means inhibition above about 50%
# Target sequence (P04054 whole entry, looked up): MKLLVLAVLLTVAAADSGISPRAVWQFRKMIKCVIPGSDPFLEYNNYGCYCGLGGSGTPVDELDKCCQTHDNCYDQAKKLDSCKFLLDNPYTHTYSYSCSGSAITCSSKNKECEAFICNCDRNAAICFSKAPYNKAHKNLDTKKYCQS
# Numbers stand for hits; 0 = inactive; ? = inconclusive; - = no result given.
SMILES,PfHsp90 yeast 2,ATG4B inh,tim23-1 inh,SKKanGAS inh,tim10-1 inh,TIM10 inh,PLA2 ctr,others
O=[N+]([O-])c1cc(/C=N\Nc2nc(-c3ccccc3)cs2)ccc1O,0,0,0,?,0,0,-,
COc1ccc(CCN2CCCC(CN(C)Cc3cc(OC)ccc3OC)C2)cc1 (stereo unspecified),0,0,0,0,0,0,-,
Cc1ccc(NC(=S)NCc2ccccc2)cc1S(=O)(=O)N1CCCCC1,0,57,0,0,0,0,75,
O=C(O)c1cc(NN=Nc2cccc([N+](=O)[O-])c2)cc([N+](=O)[O-])c1,0,83.2,0,0,0,0,86.7,
CN(C)C(CNC(=O)C1CCN(S(=O)(=O)c2ccccc2)CC1)c1ccccc1 (stereo unspecified),0,0,0,-,0,0,-,
Cc1csc(NC(=O)c2cc3c(C)nn(Cc4ccccc4Cl)c3s2)n1,0,66.1,0,0,0,0,58.0,
COc1cc(/C=C(\NC(C)=O)C(=O)Nc2cccc(O)c2)ccc1OC(C)=O,0,0,0,0,0,0,-,
Cc1ccccc1NC(=O)/C(=C/c1ccccc1)c1ccccc1,0,43,0,0,0,0,0,ATG4B conf=65
COc1ccc(C/C(N)=N/OC(=O)C(c2ccccc2)c2ccccc2)cc1OC,0,0,0,0,0,0,-,
c1ccc(Nc2nc(CSc3ncn[nH]3)cs2)cc1,0,0,0,0,0,0,-,
O=C(Cn1nnc(-c2ccccc2NC(=O)c2cccs2)n1)Nc1ccccc1,0,0,0,0,0,0,-,
O=C1[C@H](Cc2ccccc2)NCC=CC[C@H](c2ccc(Cl)cc2)N1Cc1ccc(Cl)cc1,0,45.5,-,-,-,-,80.5,
Cc1ccc(Oc2cc(NC(=O)CCCn3nc([N+](=O)[O-])c(Cl)c3C)cc([N+](=O)[O-])c2)cc1,0,89,0,0,0,0,92,
COc1ccc(C)cc1N1C(=N)/C(=C2/Nc3ccccc3S2)C(c2ccccc2)C1=O (stereo unspecified),0,50,-,-,-,-,0,
O=C(Nc1cccc(C(F)(F)F)c1)C1CCCCC1,0,0,0,0,0,0,-,
CC(C)Sc1nc2c(c(=O)n(C)c(=O)n2C)n1Cc1ccc(Cl)cc1,0,0,0,0,0,0,-,
COC(=O)NNC(=O)COc1cc(C)c(Br)cc1C(C)C,0,40.8,0,0,0,0,0,
COc1ccc(C(=O)Nc2ccccc2C(N)=O)cc1,0,0,0,-,0,0,-,
O=c1cc(-c2ccccc2O)nc(-c2ccccc2)[nH]1,0,0,0,0,0,0,-,
O=C(NCC(=O)N(c1cccc(F)c1)C(C(=O)NC1CCCC1)c1cccnc1)c1ccco1 (stereo unspecified),0,0,0,0,0,0,-,
O=C(Nc1ncc(Cc2ccccc2)s1)C1=NCCN1,-,0,0,0,0,0,-,
O=C(Nc1nc2c(F)c(F)c(F)cc2s1)c1ccco1,0,0,0,0,0,0,-,
S=C(NCCCCc1ccccc1)NCc1ccccc1,0,63.1,0,0,0,0,69.6,
Cc1ccc(NC(=S)NCc2ccc(Cl)cc2)c(OC(F)F)c1,0,47,0,0,0,0,55,
CCn1c(C)nnc1SCC(=O)Nc1cccc(Cl)c1,0,0,0,0,0,0,-,
SMILES,PfHsp90 yeast 2,ATG4B inh,tim23-1 inh,SKKanGAS inh,tim10-1 inh,TIM10 inh,PLA2 ctr,others
S=C(NCCN(C1CCCCC1)C1CCCC1)Nc1cccc(Cl)c1,0,0,0,0,0,0,-,
Brc1ccc(-c2nnc3n2C2(CCCC2)Cc2ccccc2-3)o1,-,52.5,0,0,0,0,63.2,
Cc1nc(NC(=O)c2ccccc2)sc1C1(C)CC(c2ccccc2F)=NO1 (stereo unspecified),0,44.5,0,0,0,0,63.5,
COc1cc(C2C(C(=O)/C=C/c3ccccc3)=C(O)C(=O)N2c2ccccn2)ccc1O (stereo unspecified),0,0,0,0,0,0,-,
Brc1cccc(C2Nc3cccc4cccc(c34)N2)c1,0,0,0,0,0,0,-,
CCn1c(C(=O)N2CCc3ccccc3C2)cc2oc3ccccc3c21,-,43.5,0,?,0,0,72.3,
O=C(N/N=C/c1ccc(O)c([N+](=O)[O-])c1)c1ccncc1,0,0,0,0,0,0,-,
Cc1sc2nc(SCc3nnc(-c4cccs4)o3)n(C3CCCC3)c(=O)c2c1C,-,44.2,0,0,0,0,65.6,
COc1ccc(Br)cc1/C=C/C(=O)NC(=S)Nc1ccc(Cl)c(C(=O)O)c1,0,0,0,?,0,0,-,
Cc1cccc(C(=O)Nc2sc(-c3ccccc3)cc2C(=O)O)c1,0,68,0,0,0,0,75,
O=C(N/N=C\c1cccnc1)c1ccc(Cl)s1,0,0,0,0,0,0,-,
O=C(/C=C1\NC2(CCCC2)Cc2ccccc21)C(=O)N/N=C/c1ccccc1O,0,44.4,0,95.6,0,0,0,
Cc1ccc(S(=O)(=O)Nc2nccs2)cc1[N+](=O)[O-],0,0,0,0,0,0,-,
CC(/C=C/c1ccco1)=N\NC(=O)CNc1ccc2ccccc2c1,0,0,0,0,0,0,-,
Cc1cc(NCc2ccc(F)cc2Cl)n2nnnc2n1,0,47.5,0,0,0,0,0,ATG4B conf=70.4
CCc1cccc(CC)c1NC(=O)c1ccccc1,0,0,0,0,0,0,-,
C=CCn1c(SCC(=O)Nc2cc(Cl)ccc2C(=O)O)nc2sc(C)c(C)c2c1=O,0,60.9,0,-,0,0,52.9,
Cc1ccc(-c2cc(=O)c3cc(C)ccc3[nH]2)cc1,-,72,0,0,0,0,0,
COc1cc(O)c(C(CCN2CCCC(C)C2)c2ccc(N(C)C)cc2)c(OC)c1 (stereo unspecified),0,0,0,0,0,0,-,
CN(c1ccc(C(=O)Nc2ccc3c(c2)OCO3)cc1)S(C)(=O)=O,0,0,0,0,0,0,-,
CC1CN(C(=O)Cn2cc(S(=O)(=O)CC(=O)N3CCOCC3)c3ccccc32)CC(C)O1 (stereo unspecified),0,0,0,0,0,0,-,
Cc1ccc(-n2c(SCC(=O)NNC(=S)Nc3ccccc3)nc3ccccc3c2=O)cc1,0,78.4,0,0,0,0,82.0,
O=C1CN(C(=O)c2cccc(S(=O)(=O)N3CCCC3)c2)c2ccccc2N1,0,0,0,0,0,0,-,
S=C(Nc1ccc(Cl)c(Cl)c1)NC1CCCCC1,-,48.0,0,0,0,0,0,
COc1ccc(C(=S)N2CCCCC2)cc1Br,0,0,0,0,0,0,-,
CCCOc1c(Br)cc(C(N)=O)cc1OCC,0,42,0,0,0,0,56,
CCOc1nc(-c2ccc(Cl)cc2Cl)ccc1C#N,0,0,0,0,0,0,-,
O=C(COC(=O)COc1ccc(Cl)cc1)NC1CCS(=O)(=O)C1 (stereo unspecified),0,0,0,-,0,0,-,
COc1ccc2c(ccc[n+]2CC(=O)c2ccccc2)c1,0,0,0,0,0,0,-,
C/C(=N\NC(=O)c1cccc(N/N=C(\C)c2cc(O)ccc2O)c1)c1cc(O)ccc1O,0,46,0,0,0,0,78,
